Experimental data from ChEMBL document CHEMBL2218924, “A broad activity screen in support of a chemogenomic map for kinase signalling research and drug discovery” (Biochem J, 2013).

Target: T1, Serine/threonine-protein kinase Nek11 (Homo sapiens) (UniProt Q8NG66)
T1 sequence (whole entry): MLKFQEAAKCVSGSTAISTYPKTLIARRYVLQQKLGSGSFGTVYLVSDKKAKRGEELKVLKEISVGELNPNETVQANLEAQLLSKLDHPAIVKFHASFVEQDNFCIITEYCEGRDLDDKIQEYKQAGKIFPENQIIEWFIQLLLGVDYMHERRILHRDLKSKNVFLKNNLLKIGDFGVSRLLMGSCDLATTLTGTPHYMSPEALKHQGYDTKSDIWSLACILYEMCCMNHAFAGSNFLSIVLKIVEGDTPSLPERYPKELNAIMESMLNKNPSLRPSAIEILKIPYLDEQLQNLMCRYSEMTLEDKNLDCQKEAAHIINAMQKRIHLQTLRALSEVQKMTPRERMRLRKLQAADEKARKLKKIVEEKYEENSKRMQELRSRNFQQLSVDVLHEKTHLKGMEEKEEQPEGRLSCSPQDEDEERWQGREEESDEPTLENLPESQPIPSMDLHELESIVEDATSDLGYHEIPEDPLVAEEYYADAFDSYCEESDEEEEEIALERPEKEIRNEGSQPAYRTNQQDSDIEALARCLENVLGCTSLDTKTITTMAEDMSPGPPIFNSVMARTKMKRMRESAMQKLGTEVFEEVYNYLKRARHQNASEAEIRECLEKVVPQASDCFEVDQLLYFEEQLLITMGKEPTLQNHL
Conditions: at 1 µM

Row | Structure (SMILES) | residual activity [%]
1 | CO[C@H]1C[C@@H]2CC[C@@H](C)[C@@](O)(O2)C(=O)C(=O)N2CCCC[C@H]2C(=O)O[C@H]([C@H](C)C[C@@H]2CC[C@@H](O)[C@H](OC)C2)CC(=O)[C@H](C)/C=C(\C)[C@@H](O)[C@@H](OC)C(=O)[C@H](C)C[C@H](C)/C=C/C=C/C=C/1C | 97
2 | Nc1nc(Nc2ccc(S(N)(=O)=O)cc2)nn1C(=S)Nc1c(F)cccc1F | 51
3 | O=C1NC(=O)/C(=C\c2ccc3nccnc3c2)S1 | 43
4 | COc1ccc(CNc2nc(N(CCO)CCO)nc3c2ncn3C(C)C)cc1 | 53
5 | COc1ccc(C(=O)Nc2sc3c(c2C(N)=O)CCCC3)cc1OC | 77
6 | O=C(Nc1cccc(Nc2cc(Nc3cccc(C(F)(F)F)c3)ncn2)c1)C1CC1 | 117
7 | Oc1ccc(Nc2nc(-c3ccc(Cl)cc3)cs2)cc1 | 72
8 | COc1ccc(OC)c2c(=S)c3ccccc3[nH]c12 | 70
9 | O=C1Nc2cc(Br)ccc2/C1=C1/Nc2ccccc2/C1=N\O | 69
10 | Nc1cccc(-c2cc3c(Oc4cccc(O)c4)ncnc3[nH]2)c1 | 54
11 | Oc1n[nH]c2nnc(-c3c(-c4ccccc4)nn4ccccc34)cc12 | 56
12 | COc1cccc(-c2cc(=O)c3ccccc3o2)c1N | 64
13 | Cc1nc2cc3nc(-c4cccs4)cnc3cc2n1C | 93
14 | O=Nc1c(-c2c(O)[nH]c3ccccc23)[nH]c2ccccc12 | 70
15 | O=C1c2ccccc2-[n+]2ccc3c([nH]c4ccccc43)c21 | 48
16 | CNc1cc2c(Nc3cccc(Br)c3)ncnc2cn1 | 109
17 | O=c1cc(-c2cccc3c2Sc2ccccc2S3)oc(N2CCOCC2)c1 | 93
18 | C[C@@H](N)[C@H]1CC[C@H](C(=O)Nc2ccncc2)CC1 | 99

Row | Structure (SMILES) | residual activity [%]
19 | Cc1nc(-c2ccccc2)c(-c2ccncc2)o1 | 81
20 | CCC(=O)Nc1ccc2ncnc(Nc3cccc(Br)c3)c2c1 | 84
21 | Cn1cnc2cc3c(Nc4cccc(Br)c4)ncnc3cc21 | 89
22 | CC(C)n1cnc2/c(=N/c3cccc(Cl)c3)nc(NCCO)[nH]c21 | 43
23 | Oc1c2ccccc2c2c3c(cccc13)N=N2 | 50
24 | COc1cc2ncnc(Nc3ccc(O)c(Br)c3)c2cc1OC | 50
25 | N#C/C(=C(\N)Sc1ccc(N)cc1)c1ccccc1C(F)(F)F | 64
26 | CCOc1cc2ncnc(Nc3cccc(Br)c3)c2cc1OCC | 104
27 | O=C1NC(=O)c2c1c1c3ccccc3[nH]c1c1[nH]c3cc(Br)ccc3c21 | 62
28 | CC#CC(=O)Nc1cc2c(Nc3ccc(F)c(Cl)c3)ncnc2cn1 | 70
29 | NC(=O)c1ccc2[nH]c(-c3ccc(Oc4ccc(Cl)cc4)cc3)nc2c1 | 54
30 | O=C(Nc1cccc(Nc2nccc(Nc3cccc(C(F)(F)F)c3)n2)c1)C1CC1 | 90
31 | O=c1c2ccccc2[nH]c(=S)n1CCN1CCC(=C(c2ccc(F)cc2)c2ccc(F)cc2)CC1 | 106
32 | Ic1cccc(CSc2nnc(-c3ccncc3)o2)c1 | 103
33 | O=C1NC(=O)/C(=C/c2ccc3c(c2)OC(F)(F)O3)S1 | 80
34 | Cc1ccc(NC2=CC(=O)c3sc(C)nc3C2=O)cc1 | 66
35 | CC(=O)O/N=C1\C(=C2\C(=O)Nc3cc(Br)ccc32)Nc2ccccc21 | 60
